Screens (PubChem)
Hits are enriched below; roughly 3.8% of the tested compounds scored in any of these assays.
PLK1 PBD inh: inhibitors of human PLK1 polo-box domain binding; Plk1 PBD binding of FITC phosphopeptide, fluorescence polarization; Potency, µM, inactives show max response, negative = inhibition, most hits filed as inhibitors; AID 720504; actives 2.8% (n = 360,000); P53350; further: potency means the concentration at half of the fitted maximal effect; series mostly up to about 57 µM; on the % scale 0 is the no-effect control and ±100 the full control effect; nearly all actives have a fitted effect of over 65% in size
hERG WT inh: inhibitors of human wildtype KCNH2 potassium channel; U2OS, BacMam KCNH2, thallium flux FluxOr; stronger effect = lower value; activity change, % at 1.84 µM; actives 0.37% (n = 340,000);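 active means maximum activity change below -70%; inconclusive means maximum activity change between -70% and -50%; inactive means maximum activity change above -50%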; further: on the % scale 0 is the no-effect control and ±100 the full control effect
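U2OS cells transduced with wild-type KCNH2 virus are loaded with FluxOr dye for 45 min, and thallium flux is measured in kinetic reads before and after stimulation buffer. Rate constants are normalized to DMSO controls.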
MBNL1-CUG inh: blocks human MBNL1 binding to CUG repeat RNA. Q9NR56. TR-FRET MBNL1-His/biotin-(CUG)12 binding, 665/545 ratio. Potency, µM (doses to about 57.5 µM), for inactives: at the top dose activity change, negative = inhibition, most hits filed as inhibitors. actives 0.036% (n = 280,000); active means well fitted inhibition curve with a large enough effect in the signal ratio, with a control signal flat, not every such curve was filed as active; inconclusive means small, poorly fitted or top-dose-only effect, or effect the other way, or a change in a side signal; inactive means no such curve, though single readings can be large or run the other way; the % refers to the signal ratio; further: potency means the concentration at half of the fitted maximal effect; on the % scale 0 is the no-effect control and ±100 the full control effect
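TR-FRET between His-tagged MBNL1 and biotin-(CUG)12 RNA, detected with Tb anti-His antibody (0.055 ng/ul) and streptavidin-XL665 (5 nM), 60 min at room temperature. Compounds titrated 92 nM to 58 uM; 665/545 nm ratio normalized to buffer and complex controls.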
VDR inh: inhibitors of human vitamin D receptor; P11473; VDR-SRC2-3 peptide fluorescence polarization, 2 h; Potency, µM, inactives show max response, negative = inhibition, most hits filed as inhibitors; actives 0.93% (n = 400,000); further: potency means the concentration at half of the fitted maximal effect; on the % scale 0 is the no-effect control and ±100 the full control effect
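Signal is fluorescence polarization, reporting how far test compounds block the interaction of VDR with the SRC2-3 coregulator peptide after a 2 h room-temperature incubation.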
KCNH2 3.1 inh: KCNH2 3.1 (human) potassium channel inhibition | actives 0.95% (n = 340,000) | activity change, % (tested at about 1.8 µM) | U2OS KCNH2 3.1, thallium flux FluxOr; stronger effect = lower value;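 active means maximum activity change below -70%; inconclusive means maximum activity change from -70% to -50%; inactive means maximum activity change above -50%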;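 further: thallium influx rate constant from kinetic fluorescence after stimulation buffer; on the % scale 0 is the no-effect control and ±100 the full control effect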
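Thallium flux via FluxOr fluorescence (Red40 quencher, 45 min loading) in U2OS cells virally expressing the KCNH2 3.1 isoform (1.77 x 10^8 /mL virus, overnight at 37 C). Rate constants from 2-min kinetic reads post-stimulation, normalised to positive and negative controls.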
CBFb-RUNX1 inh: blocks binding between human CBF-beta and RUNX1 | 230,000 tested, under 10 active | Q01196+Q13951 | Potency, µM (series often up to 59.8 µM), for the others: top-dose activity, negative = inhibition, actives largely listed as inhibitors | AlphaScreen CBFb-His/RUNX1-biotin binding, biochemical; further: % of control where 0% means no effect
Target sequence (Q01196 whole entry, looked up): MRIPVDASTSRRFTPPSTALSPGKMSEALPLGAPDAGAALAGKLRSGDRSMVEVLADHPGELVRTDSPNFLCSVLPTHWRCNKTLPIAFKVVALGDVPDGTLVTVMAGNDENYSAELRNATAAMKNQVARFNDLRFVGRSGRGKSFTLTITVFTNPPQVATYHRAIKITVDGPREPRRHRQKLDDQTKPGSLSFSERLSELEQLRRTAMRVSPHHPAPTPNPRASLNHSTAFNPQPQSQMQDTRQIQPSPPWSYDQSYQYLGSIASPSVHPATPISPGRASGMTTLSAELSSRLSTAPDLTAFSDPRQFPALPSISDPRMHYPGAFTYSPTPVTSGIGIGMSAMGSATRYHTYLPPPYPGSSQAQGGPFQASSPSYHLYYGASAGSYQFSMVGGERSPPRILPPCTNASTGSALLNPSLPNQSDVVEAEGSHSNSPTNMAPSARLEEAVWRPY
Target sequence (Q13951 whole entry, looked up): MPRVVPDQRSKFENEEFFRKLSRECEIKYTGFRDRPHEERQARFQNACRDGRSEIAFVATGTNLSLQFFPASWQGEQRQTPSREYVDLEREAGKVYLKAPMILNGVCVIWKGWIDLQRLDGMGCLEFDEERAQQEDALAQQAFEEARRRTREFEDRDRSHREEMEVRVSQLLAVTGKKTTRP
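Bead-based AlphaScreen assay; binding partners His-tagged CBF-beta and biotinylated RUNX1 at 30 nM each. Compound exposure 15 min after a 20-min protein preincubation; bead step 90 min; all steps at room temperature.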
The depositor's hits bear a star; u = inconclusive; x = no result given; ! = not active in a repeat; [ ] = dose if it differs, or a comment. Unless noted, the call rests on the fitted dose curve; in most records, active means well fitted curve in the direction sought with a large enough effect; inconclusive means small, poorly fitted or top-dose-only effect, or another doubt; inactive means no such curve, though single readings can be large; an effect the other way counts as inactive or inconclusive.

SMILES | PLK1 PBD inh | hERG WT inh | MBNL1-CUG inh | VDR inh | KCNH2 3.1 inh | CBFb-RUNX1 inh
CCNC(=O)C1CC(=O)N(c2ccc(Br)cc2)C1 (stereo unspecified) | 24µM* | -8 | -6% | -18% | -11 | -1%
Cc1cc(-n2nc3ccc(Cl)cc3n2)c(O)c(C(C)(C)C)c1 | x | x | x | -3% | x | x
Cc1c(CCOC(=O)c2ccccc2)sc[n+]1Cc1ccccc1 | -2% | -7 | 60% | -15% | u | -4%
COc1ccc(CN2COc3ccc4c(C)cc(=O)oc4c3C2)cc1 | x | x | x | 8% | x | x
COc1cccc(NC(=O)Nc2cc(C(=O)NC(C)C)ccc2N2CC3CC(C2)c2cccc(=O)n2C3)c1 (stereo unspecified) | 3.8µM* | -11 | 2% | -24% | -2 | x
CN1C(=O)NC2(O)C(=O)c3ccccc3C12O (stereo unspecified) | 2.7µM* | -2 | -2% | u | 19 | 2%
O=C(OCC(=O)N1CCCC1=O)c1cc2ccccc2o1 | 21µM* | -3 | x | -11% | 18 | x
Cc1ccc(C2CC(=O)N3CN(Cc4ccco4)CSC3=C2C#N)cc1 (stereo unspecified) | 27µM* | -5 | 17% | u | -5 | -5%
CCN1C(=O)[C@H]2[C@@H](c3ccc(C)cc3)N3C(=O)N(c4ccc(C)cc4)C(=O)[C@@]3(C)[C@H]2C1=O | -4% | x | -3% | -13% | x | x
CCOC(=O)C1=C(O)C(=O)N(c2ccc(S(N)(=O)=O)cc2)C1c1ccc([N+](=O)[O-])cc1 (stereo unspecified) | 30µM* | -8 | x | -26% | 31 | 4%
COc1ccc(CNC(=O)Nc2ccccc2)cc1 | 12µM* | -13 | x | u | 5 | 10%
COc1ccc(S(=O)(=O)Nc2cccc(-c3ccc(N4CCC(C)CC4)nn3)c2)cc1OC | x | x | x | 4% | x | x
O=C(N/C(=C\c1ccc(-c2ccccc2)o1)C(=O)N1CCOCC1)c1ccccc1 | 27µM* | 1 | u | 8% | -2 | -7%
Cc1ccc(-n2nc(C(=O)Nc3cccc(C#N)c3)c3c4ccccc4n(C)c3c2=O)cc1 | x | x | x | -22% | x | x
CCOc1ccccc1CN1CCN(Cc2cccc3nonc23)CC1CCO (stereo unspecified) | -9% | 45 | -8% | 9% | 0 | 6%
CC(C)c1cnc2c(c1SCc1cccc(C(F)(F)F)c1)c(=O)n(C)c(=O)n2C | x | x | x | -4% | x | x
CCOc1ccc(CCNc2ncnc3onc(-c4ccc(Cl)cc4)c23)cc1 | x | x | x | -1% | x | x
NC(=S)NNC(=O)C12CC3CC(CC(C3)C1)C2 | 27µM* | -2 | -4% | -5% | 4 | -4%
CCOc1ccc(-n2c(-c3ccc(Br)cc3)c[n+]3c2CCCCC3)cc1 | 1% | -81* | -6% | 5% | -85* | 3%
COc1cc(C2NC(=O)C(C#N)=C(Nc3cccc(C)c3)S2)ccc1O (stereo unspecified) | u | -2 | 0% | 32µM* | 14 | 5%
Cc1ccc(-n2c3nc(=O)[nH]c(=O)c-3cc3c(C)nn(-c4ccccc4)c32)cc1C | x | x | x | 1% | x | x
O=C1CC(c2cccc(O)c2)c2c(nc(SCc3ccccc3F)[nH]c2=O)N1 (stereo unspecified) | x | x | x | 16% | x | x
COc1ccc(NC(=O)NCCCN2CCC(Cc3ccccc3)CC2)cc1 | -4% | -44 | -4% | -15% | -104* | 3%
CCCc1[nH][nH]c(=O)c1C(c1ccc(Br)cc1)C(C#N)C#N (stereo unspecified) | 6µM* | -2 | 6% | 79µM* | 13 | 8%
C=CCn1c(SC(F)F)nc2scc(-c3ccco3)c2c1=O | -11% | -9 | 3% | u | -14 | x
SMILES | PLK1 PBD inh | hERG WT inh | MBNL1-CUG inh | VDR inh | KCNH2 3.1 inh | CBFb-RUNX1 inh
Cc1cc(C)c(S(=O)(=O)NCCc2sc(-c3cccnc3)nc2C)c(C)c1 | x | x | x | -2% | x | x
CCN1CCc2c(sc(NC(=O)Nc3ccc(Cl)c(Cl)c3)c2C(N)=O)C1 | u | -133* | -1% | 6% | -119* | u
COc1ccc(/C=C/c2ccc3c(Br)ccc(O)c3n2)cc1 | -14% | -3 | 13% | -10% | -7 | x
COc1ccccc1C(c1nnnn1Cc1ccco1)N1CCN(c2cccc(C)c2C)CC1 (stereo unspecified) | -23% | -10 | 22% | -24% | -33 | 2%
CC1(C)Cc2c(sc(NC(=O)C(=O)N3CCCC3)c2C(N)=O)CO1 | 24µM* | 8 | 7% | -13% | -11 | x
O=c1[nH]c(=O)n(Cc2ccco2)c2c1C(C(F)(F)F)(C(F)(F)F)N=C(CCC1CCCCC1)N2 | -11% | -2 | -9% | 26% | x | 5%
Cc1cc(C)c(NC(=O)CN(C)CC(=O)Nc2cccc(S(=O)(=O)N(C)c3ccccc3)c2)c(C)c1 | -13% | -3 | x | 58% | 14 | x
Cc1ccc(C)c(NC(=O)CCn2cnnn2)c1 | 30µM* | 0 | 2% | -15% | 10 | 4%
CCC1C(C#N)=C(SCC(N)=O)NC2=C1C(=O)CC(C)(C)C2 (stereo unspecified) | 27µM* | -2 | 14% | -10% | -29 | 6%
CCn1cnc2c1c(=O)[nH]c(=O)n2Cc1ccccc1 | 0% | -6 | -3% | -5% | 12 | x
Cc1ccc(Cl)cc1NC(=O)N1CCC(CN2CCc3ccccc3C2)CC1 | x | x | x | 17% | x | x
N#Cc1c(SCc2c(Cl)cccc2Cl)nc(N)[nH]c1=S | 30µM* | -3 | x | u | 4 | x
CCc1cccc(C)c1NC(=O)c1cc(S(=O)(=O)N2CCCCCC2)cn1C | x | x | x | 13% | x | x
O=C(CCCCCn1c(=O)c2sccc2n(Cc2ccc(Cl)cc2)c1=O)NCc1ccc2c(c1)OCO2 | x | x | x | 89µM* | x | x
COc1nc(C)nc2c1sc1nc3c(cc12)COC(C)(C)C3 | 27µM* | 2 | -1% | -23% | 3 | -9%
Cn1c(SCC(=O)N2CCN(c3ccccc3)CC2)nnc1-c1ccco1 | -6% | -77* | -4% | 9% | 5 | 4%
CC(C)NC(=O)c1ccccc1NC(=O)C1COc2ccccc2O1 (stereo unspecified) | 27µM* | -13 | -2% | u | 6 | 7%
COc1ccccc1CNC(=O)CC(C)C | 12µM* | 7 | -7% | u | 13 | 0%
Cc1ccc(S(=O)(=O)N2CCC(c3nc(-c4cccs4)nc4ccccc34)CC2)cc1 | x | x | x | -11% | x | x
